# According to PubChem BioAssay AID624331 (National Center for Advancing Translational Sciences (NCATS), 2012):
# Records with an inconclusive call do not appear. Active and inactive are the calls of the source. Calls come from the whole dose curve; as a rule, active = well fitted activation curve with a large enough effect; inconclusive = small, poorly fitted or top-dose-only effect; inactive = no such curve, though single readings can be large or run the other way.
# Assay: qHTS assay for re-activators of p53 using a Luc reporter: Hit Validation with no p53 Expressed; for activity change, positive = activation: 0% is about no effect
# Details: p53-null cells, luciferase reporter counter-screen; series mostly up to 46.1 µM; activity change, positive = activation: at the top concentration
# Method in brief: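 Without p53 expression, cells (1000/well, Opti-MEM + 10% FBS) were exposed 24 h at 37 deg C to compounds in a 1:5 series from 10 mM stock (top 46.1 µM in well). Luminescent signal read 10 min after Amplite addition; actives flag unspecific activation.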
# Potency is the fitted concentration of half-maximal effect.
SMILES,"activity change, positive = activation",Potency
Cc1ccc(C(=O)CC(=O)COc2ccc(Cl)cc2)cc1,90% (inactive),–
COc1ccc(-c2cc3ccc(F)cc3cn2)cc1,-5.54% (inactive),–
Oc1c(CN2CCOCC2)cc(COCc2ccccc2)c2cccnc12,-61.3% (inactive),–
O=C(Nc1nc(-c2cccs2)cs1)c1ccc([N+](=O)[O-])o1,-36.5% (inactive),–
CCOc1ccc(NC(=O)c2cnsn2)cc1,-11.8% (inactive),–
O=C(NC1CCCCC1)c1ccc(-c2ccccc2F)o1,38.8% (inactive),–
COc1cccc(/C=N/Nc2cc(-n3nc(C)cc3-c3ccccc3)ncn2)c1O,63.3% (inactive),–
COc1ccc(CC(=O)Nc2ccc(C(=O)Nc3ccccc3C(=O)O)cc2)cc1OC,-17.2% (inactive),–
CCc1ccc(N=c2c([N+](=O)[O-])nn(-c3ccccc3)n2O)cc1,-0.218% (inactive),–
COc1cc(OC)cc(C(=O)NNC(=O)c2ccccn2)c1,-11.2% (inactive),–
Cc1cc(F)ccc1NC(=O)Nc1ccc2c(c1)OCO2,-27.5% (inactive),–
Cc1c(/C(O)=C2/C(=O)C(=O)N(CCN3CCOCC3)C2c2cccs2)cnn1-c1ccccc1 (centres undefined),16.8% (inactive),–
CC(C)(C)CC(=O)O/N=C(\N)c1ccccn1,–,164 nM (active)
Nc1cccc(-c2nc3ccc(C(=O)c4ccccc4)cc3[nH]2)c1,-22.3% (inactive),–
O=S(=O)(CCOc1ccccc1)c1nc2ccccc2[nH]1,-63.1% (inactive),–
Cc1ccc2cc(C#N)c(NCc3ccco3)nc2c1,-25.2% (inactive),–
Cc1ccc(OCCN2CCOCC2)cc1C,7.55% (inactive),–
CC(=O)c1cccc(NC(=O)c2sc(Cl)nc2C)c1,-42.3% (inactive),–
COCCn1c(C)cc(C(=O)CSc2nc3ccccc3s2)c1C,-4.14% (inactive),–
CCc1ccc(OCC(=O)NC(NC(=S)Nc2ccccc2C)C(Cl)(Cl)Cl)cc1 (centres undefined),-20.1% (inactive),–

SMILES,"activity change, positive = activation",Potency
CCOc1ccc(NS(=O)(=O)c2ccc(C(=O)NC3CCN(Cc4ccccc4)CC3)cc2)cc1,-28.9% (inactive),–
Cn1cc(Cl)c(C(=O)Nc2nc3ccccc3s2)n1,36.7% (inactive),–
CC(=O)N(C)c1ccc(NC(=O)CCN2C(=O)c3ccccc3C2=O)cc1,-23.3% (inactive),–
Cc1cc(C(=O)CSc2nnc(N)s2)c(C)n1Cc1cccs1,-10.8% (inactive),–
COc1ccc(C(=O)O/N=C(\N)c2ccccc2)c(OC)c1,–,1160 nM (active)
COc1cc(C(C)=O)ccc1Oc1ncnc2c1cnn2-c1ccc(F)cc1,12.1% (inactive),–
Cc1cc(NC(=O)c2ccco2)sc1C,-3.27% (inactive),–
O=c1c2ccccc2oc2ccc(-c3ccc4cc[nH]c4c3)cc12,42.2% (inactive),–
COc1ccccc1C(=O)CC(=O)c1ccccc1,-25.3% (inactive),–
Cc1nc2ccccc2nc(C)c1=NOCc1ccccc1Cl,-25.3% (inactive),–
O=C(OCC(=O)N1CCc2ccccc21)c1ccccc1[N+](=O)[O-],37% (inactive),–
COc1ccnc(CSC(N)=Nc2ccccc2OC)c1,-41.7% (inactive),–
COc1ccc(-c2coc3cc(O[C@@H]4O[C@H](CO)[C@@H](O)[C@H](O)[C@H]4O)ccc3c2=O)cc1,8.1% (inactive),–
CCC(=O)Nc1cccc(NC(=S)NC(=O)c2ccc(Cl)cc2)c1,-1.86% (inactive),–
CCCN1CCC(=NNC(=O)CSc2cc(C)c(Br)cc2C)CC1,-19.9% (inactive),–
O=C1/C(=C/Nc2ccc3c(c2)OCO3)CCc2ccccc21,-43.5% (inactive),–
Cc1nc(NC(=O)c2csc3ccccc23)sc1C,-13.5% (inactive),–
CCOc1cccc(-c2nc3cc(C)ccc3o2)c1,40.1% (inactive),–
O=c1oc(-c2ccc(O)c(O)c2)cc2cc(O)cc(O)c12,11.6% (inactive),–
